Screening results: PubChem BioAssay, several laboratories
Gli-Sufu block: Gli-Sufu pathway antagonists, primary screen, luciferase luminescence, Sufu-KO-LIGHT cells, uHTS; Sufu-KO-LIGHT fibroblasts, Gli luciferase reporter luminescence; inhibition, % at 5 µM; 340,000 tested, 0.74% active; AID 588413, 2011;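 active = inhibition above about 55%, limit read from the data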
esBAF inh: Bmi1 luciferase reporter increase in mESCs, primary screen, esBAF inhibitor project, mouse ES cells, Bmi1 luciferase knock-in, single point. reporter increase, % at 12.5 µM. 24 h; 100% = twice the neutral-well signal. 350,000 tested, 2% active; in the data active = activation above about 40%;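 note: a rise in the Bmi1 reporter signal indicates esBAF inhibition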
Jurkat NFkB inh: inhibitors of induced NF-kB luciferase reporter, primary screen, TCR NF-kB activation inhibitor project, cell-based, luminescence, uHTS | Jurkat, PMA/ionomycin-induced NF-kB luciferase reporter | inhibition, % at 4 µM | 330,000 tested, 0.53% active | AID 435003, 2010; in the data active = inhibition above about 50%
697 NFkB inh: inhibitors of PMA/ionomycin-induced NF-kB reporter, 697 cells, primary screen, B-cell NF-kB inhibitor project, cell-based, luminescence, uHTS; 697 B-cell NF-kB luciferase reporter, 16 h; AID 435022, 2010; inhibition, % at 4 µM; 330,000 tested, 0.33% active; in the data active = inhibition above about 35%
SMARCA2 act: SMARCA2 (BRM) function activators, primary screen, cell-based, luminescence, high throughput. MG213 cells, MMTV-luciferase reporter, dexamethasone, overnight. activation, % at 9.1 µM. 370,000 tested, 1% active; in the data active = activation above about 7.8%
Gli antag conf: Gli-SUFU pathway antagonists, confirmation, single concentration, luciferase luminescence, Sufu-KO-LIGHT cells | inhibition, % at 5 µM | 2,500 tested, 40% active | Gli luciferase reporter | shares compounds with Gli-Sufu block;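 active = mean inhibition at 5 µM reaching about 45%, limit read from the data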
Gli cytotox: cytotoxicity in Sufu-KO-LIGHT cells, confirmation, cytotoxicity control for Gli-SUFU antagonist project, cell-based, ATP luminescence, single concentration | AID 651994, 2013 | 2,500 tested, 32% active | shares compounds with Gli-Sufu block | cytotoxicity, % at 5 µM;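 active = mean cytotoxicity at 5 µM above about 25%, limit read from the data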;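 note: cells exposed to compound overnight for roughly 16 to 18 hours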
Wnt3a counter: Wnt3a reporter signal inhibition, confirmation, counter-screen for Gli-SUFU antagonist project, Wnt-LIGHT cells, luminescence, single concentration; shares compounds with Gli-Sufu block; Wnt3a-driven luciferase reporter; inhibition, % at 6.25 µM; 2,500 tested, 20% active;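 active = mean inhibition above about 25%, limit read from the data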
Large screens that a line does not name were inactive (follow-up assays come after a bar, where shown). The list is not random: actives were taken first. Their share in the collection is about 3.3%.

Cc1ccc(-n2ncc3c(=O)n(CC(=O)NC4CCCCC4)cnc32)cc1C	none
CC(=O)N(C)C[C@H]1Oc2ncc(-c3ccc(C)cc3)cc2C(=O)N([C@@H](C)CO)C[C@H]1C	none (no result: Gli-Sufu block, Jurkat NFkB inh, 697 NFkB inh, SMARCA2 act)
CCc1ccc(Oc2nnnn2-c2ccc(C(N)=O)cc2)cc1	none
CC(=O)Nc1cccc(C(=O)Nc2cccc3ncccc23)c1	Gli-Sufu block 86 | Gli antag conf inactive | Gli cytotox inactive | Wnt3a counter inactive
O=C(NCC[C@@H]1CC[C@H](NS(=O)(=O)c2ccc(F)cc2)[C@H](CO)O1)Nc1ccc(Cl)cc1	none (no result: Gli-Sufu block, Jurkat NFkB inh, 697 NFkB inh, SMARCA2 act)
COc1ccccc1N=Cc1nc(-c2ccccc2)oc1OC(C)=O	none
COc1ccc(CC(=O)Nc2cccc(S(=O)(=O)N3CCCCCC3)c2)cc1OC	none (no result: esBAF inh, Jurkat NFkB inh, 697 NFkB inh) | Gli antag conf 49 | Gli cytotox 26 | Wnt3a counter inactive
CCN(CC)c1ccc(/C=N/NC(=O)c2c(Cl)cnn2C)c(O)c1	Gli-Sufu block 87 (no result: esBAF inh) | Gli antag conf 68 | Gli cytotox 33 | Wnt3a counter 59
C[C@H](CO)N1C[C@H](C)[C@@H](CN(C)Cc2ccccc2)OCCCC[C@H](C)Oc2ccc(NC(=O)C3CCCCC3)cc2C1=O	none (no result: Gli-Sufu block, Jurkat NFkB inh, 697 NFkB inh, SMARCA2 act)
COc1ccc(CCNC(=O)C2CCCN(S(=O)(=O)N3CCCCCC3)C2)cc1OC (stereo not given)	none | Gli antag conf inactive | Gli cytotox inactive | Wnt3a counter inactive
O=C(c1ccccc1F)N1CCCc2ccccc21	none
Cc1noc(C)c1S(=O)(=O)Nc1ccc2c(c1)CC(=O)N([C@H](C)CO)C[C@@H](C)[C@@H](CN(C)C(=O)Nc1ccc(C(F)(F)F)cc1)O2	none (no result: Gli-Sufu block, Jurkat NFkB inh, 697 NFkB inh, SMARCA2 act)
NC(=S)N/N=C/c1ncc(C(F)(F)F)cc1Cl	none (no result: esBAF inh, SMARCA2 act) | Gli antag conf 65.2 | Gli cytotox 28.1 | Wnt3a counter 44.0
CCn1ncc(C2=NOC(C(=O)Nc3ccc(C)cc3)C2)c1C (stereo not given)	none (no result: esBAF inh)
CN1C(=O)c2cc(NC(=O)c3cccc(F)c3)ccc2OC[C@@H]2O[C@H](CC(=O)Nc3ccccc3)CC[C@H]21	none (no result: Gli-Sufu block, Jurkat NFkB inh, 697 NFkB inh, SMARCA2 act)
O=c1c(O)c(-c2ccccc2)oc2ccccc12	none (no result: Jurkat NFkB inh, 697 NFkB inh)
COc1ccc(Nc2c3ccccc3nc3ccccc23)cc1	none | Gli antag conf 56 | Gli cytotox 31 | Wnt3a counter inactive
O=C(C[C@H]1C[C@H]2c3cc(NC(=O)Cc4ccncc4)ccc3O[C@H]2[C@H](CO)O1)NCc1ccc2c(c1)OCO2	none (no result: Gli-Sufu block, Jurkat NFkB inh, 697 NFkB inh, SMARCA2 act)
Cc1ccc(Cl)cc1NC(=O)c1cc2ccccc2cc1O	Gli-Sufu block 61 | Gli antag conf 71 | Gli cytotox 26 | Wnt3a counter 56
CCOc1ccccc1OCC(=O)Nc1nnc(C)s1	Gli-Sufu block 94 | Gli antag conf inactive | Gli cytotox inactive | Wnt3a counter inactive
O=C(CCCN1C(=O)/C(=C/c2ccc(F)cc2)SC1=S)Nc1ccc(C(=O)O)cc1	none (no result: Gli-Sufu block, Jurkat NFkB inh, 697 NFkB inh)
CCOc1cccc(-c2c(C(=O)N/N=C(\C)c3ccncc3)nnn2-c2nonc2N)c1	none
CCC(C(=O)Nc1ccc2c(c1)OCCO2)n1c(=O)[nH]c2ccccc2c1=O (stereo not given)	none | Gli antag conf inactive | Gli cytotox inactive | Wnt3a counter 48
Cc1cc(/C=C2/SC(=S)N(c3ccc([N+](=O)[O-])cc3)C2=O)c(C)n1-c1cccnc1	Gli-Sufu block 81 (no result: esBAF inh) | Gli antag conf 82 | Gli cytotox inactive | Wnt3a counter inactive
Cc1cccc(CSC(Nc2ccc(F)cc2)=C(C#N)C#N)c1	Gli-Sufu block 55.7 (no result: esBAF inh) | Gli antag conf 61.8 | Gli cytotox inactive | Wnt3a counter 52.4
CN(CC(=O)Nc1ccc(F)cc1)C(=O)COC(=O)c1ccccc1	none
CC(C)(C)c1ccc(C(=O)NCCOc2ccccc2F)cc1	Gli-Sufu block 55 | Gli antag conf 74 | Gli cytotox inactive | Wnt3a counter 89
Cc1ccc(Cl)cc1N1CCN(C(=O)CSc2nnc3n2C(C)(C)Cc2ccccc2-3)CC1	Gli-Sufu block 61 | Gli antag conf 60 | Gli cytotox inactive | Wnt3a counter inactive
C/C(=N/NC(=O)c1nnn(-c2nonc2N)c1-c1ccccc1)c1ccc2c(c1)OCO2	none | Gli antag conf inactive | Gli cytotox inactive | Wnt3a counter inactive
O=C(Nc1ccc([N+](=O)[O-])cc1Cl)c1cccc([N+](=O)[O-])c1	none (no result: Gli-Sufu block, Jurkat NFkB inh, 697 NFkB inh)
CC(C)C#Cc1cnc2c(c1)C(=O)N([C@@H](C)CO)C[C@H](C)[C@H](CN(C)C(=O)c1cnccn1)O2	none (no result: Gli-Sufu block, Jurkat NFkB inh, 697 NFkB inh, SMARCA2 act)
Nc1cc2nc[nH]c2cc1N	Gli-Sufu block 62.6 (no result: esBAF inh) | Gli antag conf inactive | Gli cytotox inactive | Wnt3a counter inactive
CC(=O)N(C)C[C@H]1Oc2ncc(C#CC(C)(C)O)cc2C(=O)N([C@@H](C)CO)C[C@@H]1C	none (no result: Gli-Sufu block, Jurkat NFkB inh, 697 NFkB inh, SMARCA2 act)
COc1ccc(C(=O)NCc2nnc(SCC(=O)Nc3cc(OC)ccc3OC)o2)cc1	none | Gli antag conf inactive | Gli cytotox inactive | Wnt3a counter inactive
CC(=O)N1CCN(Cc2cc(=O)oc3cc(C)c(C)cc23)CC1	none (no result: Gli-Sufu block, Jurkat NFkB inh, 697 NFkB inh)
CO[C@H](CN(C)S(=O)(=O)c1ccc(F)cc1)[C@H](C)CN([C@H](C)CO)S(=O)(=O)c1cccc(Cl)c1	none (no result: Gli-Sufu block, Jurkat NFkB inh, 697 NFkB inh, SMARCA2 act)
COc1ccccc1CCNC(=O)CNC(=O)c1ccc2ccccc2c1	Gli-Sufu block 57 | Gli antag conf inactive | Gli cytotox inactive | Wnt3a counter inactive
COc1ccc(NC(=O)c2ccccn2)cc1	none (no result: SMARCA2 act)
CC(C)c1ccc(C(O)c2cnc(C(C)C)n2C)cc1 (stereo not given)	Gli-Sufu block 95, esBAF inh 73 | Gli antag conf inactive | Gli cytotox inactive | Wnt3a counter inactive
CSCCC(NC(=O)c1ccco1)C(=O)N1CC(C)OC(C)C1 (stereo not given)	Gli-Sufu block 58 | Gli antag conf inactive | Gli cytotox inactive | Wnt3a counter inactive
O=C(N/N=C/c1cc2ccccc2nc1Cl)[C@H]1C[C@@H]1c1ccccc1	Gli-Sufu block 73 (no result: esBAF inh) | Gli antag conf inactive | Gli cytotox inactive | Wnt3a counter inactive
CN1CCC(=C2c3ccccc3Sc3ccccc32)CC1	Gli-Sufu block 56 (no result: Jurkat NFkB inh, 697 NFkB inh) | Gli antag conf inactive | Gli cytotox 37 | Wnt3a counter inactive
